Drawing on PubChem BioAssay, this text covers z-score for 16 compounds.

The nature of assay [1]: A549 cell viability effects, profiling panel, calcein-AM fluorescence, 48 h, basal (AID 1162). To be noted: higher = more signal.
The nature of assay [2]: adipocyte viability effects, profiling panel, cell-based, 3T3-L1 adipocytes, calcein-AM fluorescence, 48 h, basal (AID 1163). The settings on record: 3T3-L1 adipocytes viability, higher = more signal.
Assay [3] in a line: HepG2 cell viability effects, profiling panel, calcein-AM fluorescence, 48 h, basal (AID 1164). The settings on record: higher = more signal.
Assay [4] can be described thus: MM1S cell viability effects, profiling panel, calcein-AM fluorescence, 48 h, basal (AID 1165).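 Note: viability of MM1S multiple myeloma cells under basal unstimulated conditions.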 The settings on record: higher = more signal.
Assay [5] in a line: basal RPMI8226 viability, no added stimulus, profiling panel, cell-based, calcein-AM fluorescence, 48 h, PK04 Diversity Set (AID 1166).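 Note: cells grown under basal conditions without added stimulus.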 The settings on record: RPMI8226 myeloma viability, higher = more signal.
The nature of assay [6]: basal HepG2 mitochondrial membrane potential changes, profiling panel, cell-based, JC-1 fluorescence, 24 h, 100 nL compound (AID 1167). To be noted: higher = more signal.
A short description of assay [7]: basal 3T3-L1 adipocyte mitochondrial potential changes, profiling panel, cell-based, JC-1 fluorescence, 3T3-L1 adipocytes, 24 h, 100 nL compound (AID 1168). To be noted: JC-1 mitochondrial fluorescence, higher = more signal, called active from +8 up or from −8 down.
Assay [8] in a line: basal RPMI8226 mitochondrial membrane potential changes, profiling panel, cell-based, JC-1 fluorescence, 24 h, 100 nL compound (AID 1169). To be noted: RPMI8226 myeloma, JC-1 mitochondrial potential fluorescence, higher = more signal.
The nature of assay [9]: basal MM1S mitochondrial membrane potential changes, profiling panel, cell-based, JC-1 fluorescence, 24 h, 100 nL compound (AID 1170). The settings on record: higher = more signal.
The nature of assay [10]: A549 lung cancer cell viability effects, profiling panel, resazurin fluorescence, 24 h, PK04 Diversity Set (AID 1171). To be noted: higher = more signal, called active from +8 up or from −8 down. A general note: Alamar Blue is a resazurin reagent that responds to reducing activity.

Active and inactive are the calls of the source.
Note: test concentration not given here.

With `C=C(C(=O)CC[C@H](OC(=O)c1ccccc1-c1ccccc1C(=O)O)c1ccccc1OCCO)C(C)C`, the z-score in assay [1] is 0.301; in assay [2], 1.72; in assay [3], 0.255; in assay [4], -3.44; in assay [5], -2.35; in assay [6], -0.266. In addition, the z-score in assay [7] was 0.585 (inactive); in assay [8] it was -0.636; in assay [9], 0.63; in [10], 0.109 (inactive).
Consider `COCCOC(=O)N1C(=O)[C@@]2(c3cc(C#CCNC(N)=O)ccc31)[C@H](c1ccc(OCCO)cc1)N1[C@H](c3ccccc3)[C@H](c3ccccc3)OC(=O)[C@H]1[C@@H]2C(N)=O`, for which the z-score is 0.586 in assay [1]; -0.0118 in assay [2]; 0.334 in [3]; -1.24 in [4]; -0.668 in assay [5]; -1.7 in assay [6]. Also, the z-score in [7] is 0.407 (inactive); in [8], -0.185; in assay [9], -0.604; in [10], 0.266 (inactive).
For `O=C1C2C=CC(C(O)C=Cc3ccc([N+](=O)[O-])cc3)N(Nc3ccccc3)C2C(=O)N1c1ccccc1` (stereo not given), the z-score was 2.48 in assay [1]; -0.123 in assay [2]; 1.28 in [3]; 0.0385 in [4]; -0.0477 in [5]; -0.0526 in assay [6]. In addition, the z-score in assay [7] is -1.19 (inactive); in assay [8], -0.175; in assay [9], -0.951; in assay [10] it was -0.102 (inactive).
`COc1ccc([Si](C)(C)[C@H]2[C@H](CCO)O[C@@]3(C(=O)N(Cc4ccccc4)c4ccc(N5C(=O)c6ccccc6Oc6ccccc65)cc43)[C@@H]2C)cc1`: the z-score in assay [1] is -1.01; in assay [2] it was 0.271; in [3] it was -3.26; in assay [4] it was -1.7; in assay [5], -3.51; in [6] it was 0.0091. Further, the z-score in assay [7] was -0.404 (inactive); in [8] it was -0.896; in [9] it was -1.53; in assay [10], -2.28 (inactive).
Turning to `COC(=O)[C@@]1(Cc2ccc(F)cc2)[C@H]2c3cc(C(=O)N(C)C)n(Cc4ccc(O)c(OC)c4)c3C[C@H]2CN1C(=O)c1ccccc1`, the z-score in assay [1] is 0.511; in assay [2], 0.997; in [3] it was -0.269; in assay [4], -0.0229; in [5], -1.92; in [6], 0.766. Besides, the z-score in assay [7] is -0.475 (inactive); in [8], -0.379; in assay [9], -1.63; in [10], -0.88 (inactive).
Turning to `O=C1OCC=C[C@H]2OC34C=CCN(c5ccc6ccccc6c5)C(=O)[C@H]3N(CCCCCO)C(=O)[C@@H]4[C@@H]12` (stereo not given in full), the z-score was -0.381 in [1]; -0.0217 in assay [2]; -1.08 in assay [3]; 0.589 in assay [4]; 0.0725 in assay [5]; -0.913 in assay [6]. In addition, the z-score in assay [7] was -0.436 (inactive); in assay [8], -0.0765; in [9], 0.313; in assay [10] it was -1.01 (inactive).
Turning to `CCCC=C(CCC)[C@@H](NS(=O)(=O)c1cccc2cccnc12)c1ccc(-c2ccccc2)cc1`, the z-score in assay [1] is -0.97; in assay [2], -0.411; in assay [3], -0.615; in assay [4], -1.95; in assay [5] it was -4.54; in assay [6] it was -3.54. Besides, the z-score in assay [7] was -0.0229 (inactive); in assay [8] it was -0.361; in [9], -0.844; in assay [10], 0.864 (inactive).
Consider `C[C@]1(C(=O)O)c2ccccc2C(=O)N(Cc2ccc(OC(F)(F)F)cc2)[C@H]1c1ccc(CO)cc1`, for which the z-score in assay [1] was 0.0055; in [2], 0.755; in assay [3], -0.167; in assay [4], -0.24; in [5], -1.48; in [6], 0.248. For the same compound, the z-score is -1.18 (inactive) in assay [7], -0.0611 in assay [8], 0.057 in assay [9] and 0.244 (inactive) in assay [10].
Regarding `CCCCCN1CC=CC23O[C@@H]4/C=C\CCC(C)OC(=O)C4[C@H]2C(=O)N(CCCCCCO)[C@@H]3C1=O` (stereo not given in full), the z-score in assay [1] is 0.29; in [2] it was 0.644; in assay [3] it was 0.822; in [4], 1.6; in [5] it was 0.656; in assay [6] it was 0.589. In addition, the z-score was 0.785 (inactive) in assay [7], -0.141 in [8], -0.459 in assay [9] and 0.944 (inactive) in assay [10].
Turning to `CCOC(=O)C[C@H]1[C@H](OC(=O)c2ccc(C(=O)c3ccccc3)cc2)[C@@H](NC(=O)CC(C)C)c2cc(OCCCO)ccc2N1C(=O)Cc1ccc(OC)cc1`, the z-score in assay [1] was -0.206; in assay [2], -0.194; in assay [3] it was -0.0232; in assay [4], 0.467; in assay [5], -0.679; in assay [6], 1.88. For the same compound, the z-score is -0.689 (inactive) in [7], 0.573 in [8], 0.288 in [9] and 0.189 (inactive) in assay [10].
On to `O=C(NCCN1CCOCC1)[C@@H]1c2ccccc2C(=O)N(Cc2ccccc2)[C@H]1c1ccc(CO)cc1`, for which the z-score in assay [1] was 0.178; in assay [2] it was -0.323; in assay [3] it was 0.225; in [4], -0.593; in assay [5] it was 0.137; in [6], 2.07. The z-score is 0.422 (inactive) in [7], -0.78 in assay [8], -0.218 in [9] and 1.59 (inactive) in assay [10].
As for `COc1cc(NN2C(C(O)C3CCCCC3)C=CC3C(=O)N(c4ccccc4)C(=O)C32)cc(OC)c1OC` (stereo not given), the z-score in [1] was -0.278; in assay [2], 0.0809; in [3], 0.736; in assay [4] it was -0.434; in assay [5] it was -1.8; in assay [6] it was -1.08. Further, the z-score in [7] was 0.0506 (inactive); in [8] it was -0.741; in assay [9], 0.439; in assay [10], -1.37 (inactive).
Regarding `C=CCC(OC(C)=O)[C@@H]1[C@@H](N(Cc2cccc3ccccc23)C(=O)c2cccc3ccccc23)c2cc(OCCCO)ccc2N1C(=O)c1ccc2ccccc2c1` (stereo not given in full), the z-score in assay [1] is -0.0249; in assay [2], 0.521; in assay [3], -0.184; in [4], -0.189; in [5], 0.0694; in assay [6] it was 2.48. Besides, the z-score is -0.419 (inactive) in [7], 0.489 in assay [8], 0.591 in [9] and 0.933 (inactive) in [10].
Take `C[C@@]12COC[C@]13C=C(Br)[C@H](C2)[C@@]1(CO1)C3=O`: the z-score in assay [1] is 0.109; in [2] it was -0.245; in assay [3] it was -0.318; in assay [4] it was -1.75; in [5], -0.31; in assay [6], -1.47. The z-score was -0.24 (inactive) in assay [7], 0.253 in assay [8], -1.12 in assay [9] and -0.557 (inactive) in [10].
Consider `C=C(COC)C(=O)CC[C@H](OC(=O)c1cccnc1)c1ccc(CO)o1`, for which the z-score is -0.15 in [1]; -0.266 in assay [2]; -0.53 in [3]; -0.401 in assay [4]; -0.535 in assay [5]; -0.981 in [6]. For the same compound, the z-score in [7] was -0.492 (inactive); in assay [8], 0.541; in assay [9] it was -0.267; in assay [10], -0.452 (inactive).
On to `COCCOC(=O)N1C(=O)[C@@]2(c3cc(C#CC4=CCCCC4)ccc31)[C@H](C(=O)N1CCCCCCC1)[C@H]1C(=O)O[C@H](c3ccccc3)[C@H](c3ccccc3)N1[C@@H]2c1ccc(OCCO)cc1`, for which the z-score is 0.382 in [1]; 1.74 in assay [2]; -0.214 in [3]; -0.774 in [4]; -0.779 in assay [5]; 0.225 in assay [6]. Further, the z-score in assay [7] is -3.07 (inactive); in assay [8] it was -0.674; in [9], -1.14; in assay [10], -0.223 (inactive).
